V-ATPase pHluor: alters yeast V-ATPase proton transport; S. cerevisiae, pHLuorin cytosolic pH fluorescence; 0.37% of 350,000 active; response, % at 10 µM; in the data active = response mostly above about 7.3%, no sharp cut-off; inactive = mostly below about 5.4%; also: actives read high
NALP1 yeast inh: NALP1 inhibition. S. cerevisiae NALP1/ASC/caspase-1 growth, X-gal OD620, 72 h. inhibition, % at 10 µM. 0.61% of 280,000 active; in the data active = inhibition mostly above about 24%, no sharp cut-off; inactive = mostly below about 32%
TIM10 inh: growth inhibitors of TIM10 yeast strain; inhibition, % at 10 µM; AID 463195; S. cerevisiae TIM10 strain growth, BacTiter-Glo luminescence, 24 h; 1.4% of 330,000 active;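 active = inhibition of 40% or more at the single tested concentration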;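 also: wild-type TIM10 isogenic control strain grown at permissive 25 °C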
tim23-1 inh: tim23-1 yeast growth inhibition; S. cerevisiae tim23-1 growth, BacTiter-Glo luminescence, 24 h; inhibition, % at 20 µM; 1.3% of 330,000 active; AID 463212;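 active = growth inhibition of the mutant yeast at or above 50%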;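 also: temperature-sensitive mutant grown at 25 °C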
tim10-1 inh: tim10-1 yeast growth inhibition; 2.2% of 330,000 active; S. cerevisiae tim10-1 ts strain growth, BacTiter-Glo, 24 h; inhibition, % at 20 µM;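 active = inhibition of at least 40%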;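 also: mutant grown at 25 °C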
NALP3 yeast inh: inhibitors of NALP3 inflammasome in yeast | 0.39% of 330,000 active | Yeast reconstituted NLRP3/ASC/caspase-1, beta-gal luminescence, 24 h | AID 2825 | inhibition, % at 10 µM;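 active = inhibition of 50% or more; inactive = inhibition below 50%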
NALP3 yeast conf: NALP3 inhibition confirmation in yeast; shares compounds with NALP3 yeast inh; yeast expressing human NALP3, luminescence; inhibition, % at 10 µM; 81% of 1,300 active; in the data active = inhibition above about 48%
Casp1-ASC yeast: counter-screen for NALP3 inhibitors: yeast caspase-1-ASC; shares compounds with NALP3 yeast inh; yeast expressing Caspase-1-ASC, luminescence counter screen; inhibition, % at 10 µM; 66% of 1,000 active; AID 488784
NALP3 retest: confirmation retest of NALP3 inhibitors in yeast; 53% of 1,000 active; shares compounds with NALP3 yeast inh; yeast expressing human NALP3, luminescence read-out; inhibition, % at 10 µM
tim10-1 conf: confirmation of tim10-1 mutant yeast growth inhibitors; 56% of 7,400 active; inhibition, % at 20 µM; AID 463213; shares compounds with tim10-1 inh; S. cerevisiae tim10-1 ts strain growth, BacTiter-Glo, 24 h;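 active = inhibition of yeast growth at or above a set limit in either of two repeat tests at 20 µM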;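 also: tim10-1 mutant grown at permissive 25 °C to find synthetic lethal compounds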
TIM10 conf: confirmation of TIM10 yeast growth inhibitors | shares compounds with TIM10 inh | S. cerevisiae tim10 strain growth, BacTiter-Glo luminescence, 24 h | inhibition, % at 10 µM | 63% of 4,600 active;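 active = inhibition of yeast growth at or above a set limit in either of two replicates at 10 µM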; also: this counterscreen used the strain with wild-type TIM10
tim23-1 confirm: confirmation of tim23-1 mutant yeast growth inhibitors; shares compounds with tim23-1 inh; inhibition, % at 20 µM; 83% of 4,400 active; S. cerevisiae tim23-1 growth, BacTiter-Glo luminescence, 24 h;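 active = inhibition above about 39% in either of two replicate wells at 20 µM, limit read from the data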;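 also: temperature-sensitive tim23-1 mutant grown at 25 °C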
Hits are given with their value. In the library only some 4.2% were active in any assay of this set; here they are far more common. Rule as the data show it, unless noted: active = inhibition above about 50%; inactive = the rest.

What do the screens show for `O=C1ON=C(c2ccccc2)/C1=C/c1cccnc1`?
V-ATPase pHluor: inactive; NALP1 yeast inh: inactive

How did O=[N+]([O-])c1ccc(NC(c2ccccc2)c2ccc3cccnc3c2O)cc1 (stereo unspecified) do in these assays?
V-ATPase pHluor: inactive

Results for COc1cccc2c1C(=O)c1c(O)c3c(c(O)c1C2=O)C[C@@](O)(C(=O)CO)C[C@@H]3O[C@H]1C[C@H](N)[C@H](O)[C@H](C)O1 ?
V-ATPase pHluor: inactive; NALP1 yeast inh: inactive; TIM10 inh: inactive; tim23-1 inh: 52; tim10-1 inh: inactive; NALP3 yeast inh: 65; NALP3 yeast conf: 69; Casp1-ASC yeast: 75; NALP3 retest: 66; tim23-1 confirm: 44

How did C/C(=N\NC(=O)c1ccccc1O)C1C(=O)c2ccccc2C1=O do in these assays?
V-ATPase pHluor: inactive; NALP1 yeast inh: inactive; TIM10 inh: 72.7; tim23-1 inh: 73.1; tim10-1 inh: 53.5; NALP3 yeast inh: 86.6; NALP3 yeast conf: 92.3; Casp1-ASC yeast: 91.5; NALP3 retest: 84.1; tim10-1 conf: 52.5; TIM10 conf: 70.4; tim23-1 confirm: 79.1

What do the screens show for `CN1CCCN=C1COC(=O)C(O)(c1ccccc1)C1CCCCC1` (stereo unspecified)?
V-ATPase pHluor: inactive; NALP1 yeast inh: inactive; TIM10 inh: inactive; tim23-1 inh: inactive; tim10-1 inh: inactive; NALP3 yeast inh: inactive

How did O=C(NC1=NCCS1)c1sc2ccccc2c1Cl do in these assays?
V-ATPase pHluor: inactive; NALP1 yeast inh: inactive; TIM10 inh: 46.1; tim23-1 inh: 72.8; tim10-1 inh: inactive; NALP3 yeast inh: 51.5; NALP3 yeast conf: 62.6; TIM10 conf: 37.1; tim23-1 confirm: 80.1

Results for O=C(Nc1ccccc1N1CCOCC1)c1ccccc1[N+](=O)[O-] ?
V-ATPase pHluor: inactive; NALP1 yeast inh: inactive; TIM10 inh: inactive; tim23-1 inh: inactive; tim10-1 inh: inactive; NALP3 yeast inh: inactive

What do the screens show for `COc1cc2oc3ccccc3c(=O)c2cc1OC`?
V-ATPase pHluor: inactive; NALP1 yeast inh: inactive; TIM10 inh: inactive; tim23-1 inh: 63.4; tim10-1 inh: 42.5; NALP3 yeast inh: 61.9; NALP3 yeast conf: 71.5; Casp1-ASC yeast: 55.4; NALP3 retest: 58.6; tim10-1 conf: inactive; tim23-1 confirm: 52.8

What do the screens show for `COc1ccc(-n2c(-c3ccc(F)cc3)cnc2SCC(=O)NCc2ccco2)cc1`?
V-ATPase pHluor: inactive; NALP1 yeast inh: inactive; TIM10 inh: inactive; tim23-1 inh: inactive; tim10-1 inh: inactive; NALP3 yeast inh: inactive

What do the screens show for `CCNC(=O)c1c(O)c2ccccc2[nH]c1=O`?
V-ATPase pHluor: inactive; NALP1 yeast inh: inactive; TIM10 inh: inactive; tim23-1 inh: 54; tim10-1 inh: inactive; NALP3 yeast inh: 68; NALP3 yeast conf: 79; Casp1-ASC yeast: 53; NALP3 retest: 71; tim23-1 confirm: 41

Results for CCOC(=O)C1=C(C)OC(N)=C(C#N)C1c1ccc(OC)c(CSc2ccccn2)c1 (stereo unspecified) ?
V-ATPase pHluor: inactive; TIM10 inh: inactive; tim23-1 inh: inactive; tim10-1 inh: inactive; NALP3 yeast inh: inactive

Results for N#CC1(Nc2ccccc2)C(=O)Nc2ccccc21 (stereo unspecified) ?
V-ATPase pHluor: inactive; NALP1 yeast inh: inactive; TIM10 inh: inactive; tim23-1 inh: inactive; tim10-1 inh: inactive; NALP3 yeast inh: inactive

Results for O=Nc1c(-c2c(O)[nH]c3cc(Br)ccc23)[nH]c2ccccc12 ?
V-ATPase pHluor: inactive; NALP1 yeast inh: inactive; TIM10 inh: inactive; tim23-1 inh: 51; tim10-1 inh: inactive; NALP3 yeast inh: 67; NALP3 yeast conf: 71; Casp1-ASC yeast: 56; NALP3 retest: 64; tim23-1 confirm: 57

How did c1ccc(-c2cc3cc4c(cc3cn2)OCO4)cc1 do in these assays?
V-ATPase pHluor: inactive; TIM10 inh: inactive; tim23-1 inh: 62.4; tim10-1 inh: inactive; NALP3 yeast inh: 54.7; NALP3 yeast conf: 58.2; Casp1-ASC yeast: 71.2; NALP3 retest: 67.3; tim23-1 confirm: 49.8

Results for c1ccc(-c2ccc(-c3nc(-c4ccccn4)no3)cc2)cc1 ?
V-ATPase pHluor: inactive; NALP1 yeast inh: inactive; TIM10 inh: inactive; tim23-1 inh: 53.7; tim10-1 inh: 46.2; NALP3 yeast inh: 52.9; NALP3 yeast conf: 50.3; Casp1-ASC yeast: inactive; NALP3 retest: inactive; tim10-1 conf: 49.3; tim23-1 confirm: 73.6

How did O=C(Nc1cccc(Cl)c1)C1CCCCC1 do in these assays?
V-ATPase pHluor: inactive; TIM10 inh: inactive; tim23-1 inh: 66.5; tim10-1 inh: inactive; NALP3 yeast inh: 50.5; NALP3 yeast conf: 54.9; Casp1-ASC yeast: inactive; NALP3 retest: inactive; tim23-1 confirm: 69.3

What do the screens show for `CCOC(=O)c1cccc(NC(=O)c2cccs2)c1`?
V-ATPase pHluor: inactive; NALP1 yeast inh: inactive; TIM10 inh: 64.7; tim23-1 inh: 57.1; tim10-1 inh: inactive; NALP3 yeast inh: 60.9; NALP3 yeast conf: 79.0; Casp1-ASC yeast: 50.9; NALP3 retest: 53.5; TIM10 conf: 56.6; tim23-1 confirm: 80.2

How did NC(=O)C1CCCN(C(=S)NCc2ccc3c(c2)OCO3)C1 (stereo unspecified) do in these assays?
V-ATPase pHluor: inactive; NALP1 yeast inh: inactive; TIM10 inh: inactive; tim23-1 inh: inactive; tim10-1 inh: inactive; NALP3 yeast inh: inactive

Results for O=C1Nc2ccccc2/C1=C/c1ccccc1F ?
V-ATPase pHluor: inactive; NALP1 yeast inh: inactive; TIM10 inh: 55.9; tim23-1 inh: 52.8; tim10-1 inh: inactive; NALP3 yeast inh: 53.2; NALP3 yeast conf: 53.1; Casp1-ASC yeast: inactive; NALP3 retest: inactive; TIM10 conf: 57.2; tim23-1 confirm: 45.0

Assay outcomes as filed in PubChem.
